# Test results from PubChem BioAssay (NCATS).
# A number with no mark means an inactive call. Inconclusive results are not listed. A call without a number means that no potency is given here. Active and inactive are the calls of the source. Calls follow the shape of the dose curve; as a rule, active = well fitted curve in the direction sought with a large enough effect; inconclusive = small, poorly fitted or top-dose-only effect, or another doubt; inactive = no such curve, though single readings can be large; an effect the other way counts as inactive or inconclusive.
# Key:
# [1] = tested on: AS120; assay: qHTS profiling for inhibitors of Plasmodium falciparum proliferation (AID 504749); also: nearly all actives have a fitted effect of over 60% in size; conditions: P. falciparum in erythrocytes, SYBR Green DNA, 72 h; series mostly up to 28.7 µM
# How it was run: (§1)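 Three-day growth assay of blood-stage parasites in erythrocytes (0.3% parasitemia, 2.5% hematocrit) at 37 C, 5% CO2, quantified by SYBR Green DNA staining after overnight detergent lysis.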
# [2] = tested on: ATS189; assay: as above; conditions: P. falciparum in erythrocytes, SYBR Green DNA, 72 h; series mostly up to 28.7 µM
# How it was run: as §1
# [3] = tested on: CP185; assay: as above; conditions: P. falciparum in erythrocytes, SYBR Green DNA, 72 h; series mostly up to 28.7 µM
# How it was run: as §1
# [4] = tested on: CP191; assay: as above; conditions: P. falciparum in erythrocytes, SYBR Green DNA, 72 h; series mostly up to 28.7 µM
# How it was run: as §1
# [5] = tested on: CP194; assay: as above; conditions: P. falciparum in erythrocytes, SYBR Green DNA, 72 h; series mostly up to 28.7 µM
# How it was run: as §1
# [6] = tested on: CP203; assay: as above; conditions: P. falciparum in erythrocytes, SYBR Green DNA, 72 h; series mostly up to 28.7 µM
# How it was run: as §1
# [7] = tested on: CP247; assay: as above; conditions: P. falciparum in erythrocytes, SYBR Green DNA, 72 h; series mostly up to 28.7 µM
# How it was run: as §1
# [8] = tested on: CP291; assay: as above; conditions: P. falciparum in erythrocytes, SYBR Green DNA, 72 h; series mostly up to 28.7 µM
# How it was run: as §1
# [9] = tested on: DFO2036; assay: as above; conditions: P. falciparum in erythrocytes, SYBR Green DNA, 72 h; series mostly up to 28.7 µM
# How it was run: as §1
# [10] = tested on: TAB109; assay: as above; conditions: P. falciparum in erythrocytes, SYBR Green DNA, 72 h; series mostly up to 28.7 µM
# How it was run: as §1
# [11] = tested on: TAB113; assay: as above; conditions: P. falciparum in erythrocytes, SYBR Green DNA, 72 h; series mostly up to 28.7 µM
# How it was run: as §1
# [12] = target: Cytochrome P450 2D6 (Homo sapiens) (UniProt P10635); assay: qHTS for inhibitors of CYP2D6 against the NCATS DSHEA and TCM libraries (AID 1919972)
# How it was run: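 Steps: enzyme plus luciferin substrate dispensed; test substances pinned; 15 min RT; 1x NADPH regenerating solution added, 30–45 min RT protected from light; detection reagent, 30 min RT; luminescence measured. Minus-enzyme wells as background.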
# [13] = target: Cytochrome P450 2C9 (Homo sapiens) (UniProt P11712); assay: qHTS for inhibitors of CYP2C9 against the NCATS DSHEA and TCM libraries (AID 1919973);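 also: luminogenic pro-luciferin CYP2C9 substrate turned into luciferin with NADPH regeneration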
# How it was run: (§2)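 Luminescent P450-Glo readout. Enzyme plus pro-luciferin substrate in manufacturer buffer (typically 100 mM KPO4); 15 min RT preincubation; 1x NADPH regenerating system, 30-45 min RT in the dark; detection reagent 30 min.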
# [14] = target: Cytochrome P450 2C19 (Homo sapiens) (UniProt P33261); assay: qHTS for inhibitors of CYP2C19 against the NCATS DSHEA and TCM libraries (AID 1919974);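 also: luminescence from luciferin released by CYP2C19 oxidation of a pro-luciferin substrate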; also: potency is read from the fitted curve at half-maximal effect
# How it was run: as §2
# [15] = KB-3-1 P-gp reporter qHTS against the NCATS DSHEA and TCM libraries (AID 1919975)
# How it was run: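 Cell viability qHTS: 500 KB-3-1 cells/well, substances in titration, ~72 h, 37C; luminescent CellTiter-Glo read.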
# [16] = qHTS Counterscreen for compound interference against the NCATS DSHEA and TCM libraries (AID 1919978); conditions: firefly luciferase detection reagent interference, luminescence;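 also: compounds preincubated with 1 µM D-luciferin or buffer before detection reagent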
# How it was run: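 Interference check: test samples were incubated with D-luciferin (final 1 uM) or buffer only for 15 min, room temperature, in a qHTS titration up to 39.8 uM, then developed with detection reagent and read by luminescence.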
# [17] = Dual reporter qHTS for agonist of Pregnane X Receptor (hPXR) against the NCATS DSHEA and TCM libraries: Fluorescence readout (AID 1920058)
# How it was run: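 hPXR-Luc HepG2 cells (2000/well) in phenol red-free medium with charcoal-stripped FBS attached for 5 h, then were exposed to compounds for about 24 h at 37 °C. Viability was read by CellTiter-Fluor fluorescence (Ex/Em 405/540 nm) after 1 h.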
# [18] = target: Nuclear receptor subfamily 1 group I member 2 (Homo sapiens) (UniProt O75469); assay: Dual reporter qHTS for agonist of Pregnane X Receptor (hPXR) against the NCATS DSHEA and TCM libraries: Luminescence readout (AID 1920059)
# How it was run: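 Luminescent PXR reporter read (ONE-Glo) after a CellTiter-Fluor viability read, following 24 h, 37C treatment of HepG2 cells stably carrying hPXR-Luc.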
# [19] = target: Nuclear receptor subfamily 1 group I member 2 (Homo sapiens) (UniProt O75469); assay: Dual reporter qHTS for antagonist of Pregnane X Receptor (hPXR) against the NCATS DSHEA and TCM libraries: Luminescence Readout (AID 1920060)
# How it was run: (§3)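 Rifampicin-stimulated (2 uM final) hPXR-luciferase HepG2 cells were treated for 24 h with DSNP/TCM substances. Viability came from CellTiter-Fluor fluorescence, reporter activity from ONE-Glo luminescence.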
# [20] = Dual reporter qHTS for antagonist of Pregnane X Receptor (hPXR) against the NCATS DSHEA and TCM libraries: Fluorescence Readout (AID 1920061)
# How it was run: as §3
# Sequence of Nuclear receptor subfamily 1 group I member 2 (Homo sapiens) (O75469 whole entry, looked up): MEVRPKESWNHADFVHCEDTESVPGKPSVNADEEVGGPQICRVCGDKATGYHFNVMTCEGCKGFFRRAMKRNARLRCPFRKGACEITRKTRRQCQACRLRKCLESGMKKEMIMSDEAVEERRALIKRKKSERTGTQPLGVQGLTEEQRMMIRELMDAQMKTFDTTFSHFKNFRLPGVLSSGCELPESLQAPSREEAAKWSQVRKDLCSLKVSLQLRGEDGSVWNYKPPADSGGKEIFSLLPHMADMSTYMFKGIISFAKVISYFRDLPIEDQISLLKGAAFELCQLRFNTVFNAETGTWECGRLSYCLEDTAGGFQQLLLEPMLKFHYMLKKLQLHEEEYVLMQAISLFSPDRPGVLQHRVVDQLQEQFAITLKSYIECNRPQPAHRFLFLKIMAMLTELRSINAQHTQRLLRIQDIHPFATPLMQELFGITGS
# Sequence of Cytochrome P450 2C19 (Homo sapiens) (P33261 whole entry, looked up): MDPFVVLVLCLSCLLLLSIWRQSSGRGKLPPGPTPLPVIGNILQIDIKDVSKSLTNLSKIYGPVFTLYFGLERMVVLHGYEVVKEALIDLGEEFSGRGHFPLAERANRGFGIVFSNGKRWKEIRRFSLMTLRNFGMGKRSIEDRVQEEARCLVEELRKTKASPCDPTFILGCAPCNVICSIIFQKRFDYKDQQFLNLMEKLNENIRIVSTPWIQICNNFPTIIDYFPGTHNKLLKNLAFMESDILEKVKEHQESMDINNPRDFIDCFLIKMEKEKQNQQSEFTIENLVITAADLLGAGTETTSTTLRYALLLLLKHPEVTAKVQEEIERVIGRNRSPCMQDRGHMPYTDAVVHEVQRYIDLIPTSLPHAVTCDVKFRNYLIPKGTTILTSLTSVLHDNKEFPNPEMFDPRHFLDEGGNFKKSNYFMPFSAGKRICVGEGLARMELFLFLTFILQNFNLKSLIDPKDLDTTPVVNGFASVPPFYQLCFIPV
# Sequence of Cytochrome P450 2C9 (Homo sapiens) (P11712 whole entry, looked up): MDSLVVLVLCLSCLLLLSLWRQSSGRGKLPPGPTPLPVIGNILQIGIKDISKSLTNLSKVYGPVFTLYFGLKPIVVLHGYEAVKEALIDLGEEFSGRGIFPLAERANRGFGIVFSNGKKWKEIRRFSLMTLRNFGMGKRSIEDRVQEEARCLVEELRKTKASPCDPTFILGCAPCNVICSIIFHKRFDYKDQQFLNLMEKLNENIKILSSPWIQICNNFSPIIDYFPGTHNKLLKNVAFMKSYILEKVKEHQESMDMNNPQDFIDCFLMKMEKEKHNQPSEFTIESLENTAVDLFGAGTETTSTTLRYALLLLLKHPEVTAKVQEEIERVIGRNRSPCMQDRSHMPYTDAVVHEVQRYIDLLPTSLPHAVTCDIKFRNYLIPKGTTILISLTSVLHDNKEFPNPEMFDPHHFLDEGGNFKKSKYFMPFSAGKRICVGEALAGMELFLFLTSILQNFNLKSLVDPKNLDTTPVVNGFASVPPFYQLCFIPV
# Sequence of Cytochrome P450 2D6 (Homo sapiens) (P10635 whole entry, looked up): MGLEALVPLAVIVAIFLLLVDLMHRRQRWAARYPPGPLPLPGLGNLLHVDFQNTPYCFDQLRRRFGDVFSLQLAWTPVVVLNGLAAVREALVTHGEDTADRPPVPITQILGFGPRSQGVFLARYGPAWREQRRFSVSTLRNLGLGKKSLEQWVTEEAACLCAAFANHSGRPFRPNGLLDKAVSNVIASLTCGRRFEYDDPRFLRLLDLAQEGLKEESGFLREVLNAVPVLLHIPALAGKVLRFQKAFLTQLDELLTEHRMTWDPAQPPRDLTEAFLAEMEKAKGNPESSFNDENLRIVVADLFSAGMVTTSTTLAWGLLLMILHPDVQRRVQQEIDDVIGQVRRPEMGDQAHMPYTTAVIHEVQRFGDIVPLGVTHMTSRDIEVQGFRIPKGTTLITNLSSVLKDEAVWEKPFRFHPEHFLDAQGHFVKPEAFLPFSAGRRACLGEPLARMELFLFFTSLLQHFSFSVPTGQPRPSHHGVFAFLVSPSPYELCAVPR
smiles,measurement,setting,value
C[C@@H](C(=O)O)c1ccc(-c2ccccc2)c(F)c1,Potency,[1],inactive
same,Potency,[2],inactive
same,Potency,[3],inactive
same,Potency,[4],inactive
same,Potency,[5],inactive
same,Potency,[6],inactive
same,Potency,[7],inactive
same,Potency,[8],inactive
same,Potency,[9],inactive
same,Potency,[10],inactive
same,Potency,[11],inactive
CC/C=C\C/C=C\C/C=C\C/C=C\C/C=C\CCCCCC(=O)O,"activity change, negative = inhibition",[12],-3.67% [at 4.27 µM]
same,Potency,[13],inactive
same,Potency,[14],inactive
same,"activity change, negative = inhibition",[15],-17.1% [at 3.26 µM]
same,max response,[16],0.0363%
same,activation,[17],-9.65% [at 5 µM]
same,activation,[18],-6.56% [at 5 µM]
same,"activity change, negative = inhibition",[19],-29.3% [at 5 µM]
same,"activity change, negative = inhibition",[20],2.07% [at 5 µM]
CCCCC[C@H](O)CC(=O)CCc1ccc(O)c(OC)c1,outcome,[12],inactive
same,Potency,[13],inactive
same,Potency,[14],14.1 µM (active)
same,outcome,[15],inactive
same,max response,[16],0.254%
same,outcome,[17],inactive
same,outcome,[18],inactive
same,outcome,[19],inactive
same,outcome,[20],inactive
